Source: the supplement of paper PMC7724964

Target: T1, SPRED3 1-117 WH1 (domain begin residue: 1, domain end residue: 117), Q2MJR0
T1 chain: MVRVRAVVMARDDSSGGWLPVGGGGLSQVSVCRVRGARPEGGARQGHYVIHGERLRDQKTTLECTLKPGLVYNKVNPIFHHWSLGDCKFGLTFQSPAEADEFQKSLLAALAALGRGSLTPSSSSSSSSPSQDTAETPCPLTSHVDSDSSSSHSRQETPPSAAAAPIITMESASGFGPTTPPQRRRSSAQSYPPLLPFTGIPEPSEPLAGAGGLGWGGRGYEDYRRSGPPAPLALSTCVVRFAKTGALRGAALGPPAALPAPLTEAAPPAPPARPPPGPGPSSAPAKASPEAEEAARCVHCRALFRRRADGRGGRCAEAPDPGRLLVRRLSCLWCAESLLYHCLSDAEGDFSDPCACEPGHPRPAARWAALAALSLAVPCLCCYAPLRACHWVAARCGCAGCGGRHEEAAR
Experiment: phage ELISA signal ratio (GST-PRM binding over GST background); higher = stronger binding of peptide-phage to the PRM
In short: (§1)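 Each value is the phage ELISA signal on the glutathione S-transferase (GST)-domain fusion divided by the signal on GST alone. Human peptide recognition domains were expressed in 96-well plates, fused to the C-terminus of GST, and selected against an M13 phage library carrying randomized, cysteine-free, glycine-flanked hexadecapeptides on the gene-8 major coat protein. After five selection rounds, approximately 48 individual clones from rounds 4 and 5 were tested by phage ELISA, and positive clones were sequenced.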

For EQWWHTPQSVQAWINS, which “phage ELISA signal ratio” value is on record?
The value was 19.5.

WEWKDYEKVVHFQDMK was tested. Which “phage ELISA signal ratio” value did it give?
The value was 3.38.

DVWYTTSESIIQYMQS was tested. Which “phage ELISA signal ratio” value did it give?
The value was 27.7.

Which “phage ELISA signal ratio” value does the source give for LDWDWVQWHFDDAMRW here?
The value was 7.1.

Which “phage ELISA signal ratio” value does the source give for WMWDGLAVVHMVPESV here?
The value was 8.68.

For DPGWYWEPAMLEAEWA, which “phage ELISA signal ratio” value is on record?
Its value is 28.4.

TPWWETTSTVMTYIKM was tested. Which “phage ELISA signal ratio” value did it give?
Its value is 19.4.

How did the “phage ELISA signal ratio” value turn out when NDQYTWSQVHQGWLPL was run?
The value was 26.5.

Target: T2, SPRED2 1-124 WH1 (domain begin residue: 1, domain end residue: 124), Q7Z698
T2 chain: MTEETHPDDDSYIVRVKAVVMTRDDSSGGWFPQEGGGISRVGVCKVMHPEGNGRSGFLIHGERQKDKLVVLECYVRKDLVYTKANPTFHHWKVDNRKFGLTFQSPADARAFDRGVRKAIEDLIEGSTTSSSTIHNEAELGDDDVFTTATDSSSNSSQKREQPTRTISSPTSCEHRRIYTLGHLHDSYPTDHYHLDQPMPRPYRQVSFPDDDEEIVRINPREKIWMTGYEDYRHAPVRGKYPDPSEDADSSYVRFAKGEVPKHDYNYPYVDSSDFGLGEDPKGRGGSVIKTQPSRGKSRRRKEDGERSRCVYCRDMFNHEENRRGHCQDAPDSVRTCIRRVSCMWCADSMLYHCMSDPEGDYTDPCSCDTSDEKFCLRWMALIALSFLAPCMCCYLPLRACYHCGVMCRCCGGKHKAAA
Experiment: as above
In short: as §1

With GIVPWWHDSGDHWGPL as the binder, how does the “phage ELISA signal ratio” value read?
Its value is 19.4.

For GYKLWETETSWWFVPA, which “phage ELISA signal ratio” value is on record?
The value was 14.

How did the “phage ELISA signal ratio” value turn out when PVQWGDWSYPYDLSGQ was run?
The value was 12.6.

How did the “phage ELISA signal ratio” value turn out when TWGWFDTGEAWSTMSM was run?
The value was 10.

Target: T3, SPRED1 13-131 WH1 (domain begin residue: 13, domain end residue: 131), Q7Z699
T3 chain: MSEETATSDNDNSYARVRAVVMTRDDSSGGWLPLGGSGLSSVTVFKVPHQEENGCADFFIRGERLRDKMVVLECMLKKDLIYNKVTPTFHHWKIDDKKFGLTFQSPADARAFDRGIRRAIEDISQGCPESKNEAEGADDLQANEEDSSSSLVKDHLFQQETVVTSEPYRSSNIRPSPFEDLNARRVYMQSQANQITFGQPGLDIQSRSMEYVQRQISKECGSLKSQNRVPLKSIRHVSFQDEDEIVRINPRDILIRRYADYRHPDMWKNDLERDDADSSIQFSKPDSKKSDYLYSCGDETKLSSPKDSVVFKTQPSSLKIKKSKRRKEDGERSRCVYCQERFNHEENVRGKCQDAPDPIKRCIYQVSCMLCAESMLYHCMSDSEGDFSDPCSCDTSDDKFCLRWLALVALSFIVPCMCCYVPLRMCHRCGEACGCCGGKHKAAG
Experiment: as above
In short: as §1

For WATVSEWGDWTTVVFN, which “phage ELISA signal ratio” value is on record?
Its value is 3.55.

Target: T4, SHC1 149-317 PID (domain begin residue: 149, domain end residue: 317), P29353
T4 chain: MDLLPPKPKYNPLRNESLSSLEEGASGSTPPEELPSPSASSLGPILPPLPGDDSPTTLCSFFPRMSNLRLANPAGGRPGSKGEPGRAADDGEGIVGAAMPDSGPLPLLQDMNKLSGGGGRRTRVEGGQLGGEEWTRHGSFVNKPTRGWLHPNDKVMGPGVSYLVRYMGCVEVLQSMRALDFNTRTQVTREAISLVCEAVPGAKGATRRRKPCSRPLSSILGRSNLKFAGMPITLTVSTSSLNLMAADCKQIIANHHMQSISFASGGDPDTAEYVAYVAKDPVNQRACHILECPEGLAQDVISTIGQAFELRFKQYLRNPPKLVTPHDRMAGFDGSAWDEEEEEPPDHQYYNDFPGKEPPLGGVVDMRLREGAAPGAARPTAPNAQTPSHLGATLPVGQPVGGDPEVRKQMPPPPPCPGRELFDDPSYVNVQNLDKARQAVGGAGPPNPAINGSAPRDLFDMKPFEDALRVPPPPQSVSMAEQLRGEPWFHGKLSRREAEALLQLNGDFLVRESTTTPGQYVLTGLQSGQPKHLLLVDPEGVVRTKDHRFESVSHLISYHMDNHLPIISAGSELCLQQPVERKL
Experiment: as above
In short: as §1

With GPMIGWNQEYIFFSEH as the binder, how does the “phage ELISA signal ratio” value read?
Its value is 16.2.

How did the “phage ELISA signal ratio” value turn out when EWGIMDSEWWGRYYEM was run?
Its value is 6.81.

LEEHWQWWVDDMMPME was tested. Which “phage ELISA signal ratio” value did it give?
The value was 4.84.

For QVDQGEYVYGFWWEVL, which “phage ELISA signal ratio” value is on record?
Its value is 9.85.

Which “phage ELISA signal ratio” value does the source give for PKWEFFQDHTQDHHNQ here?
The value was 6.37.

Target: T5, SPSB2 26-221 SPRY (domain begin residue: 26, domain end residue: 221), Q99619
T5 chain: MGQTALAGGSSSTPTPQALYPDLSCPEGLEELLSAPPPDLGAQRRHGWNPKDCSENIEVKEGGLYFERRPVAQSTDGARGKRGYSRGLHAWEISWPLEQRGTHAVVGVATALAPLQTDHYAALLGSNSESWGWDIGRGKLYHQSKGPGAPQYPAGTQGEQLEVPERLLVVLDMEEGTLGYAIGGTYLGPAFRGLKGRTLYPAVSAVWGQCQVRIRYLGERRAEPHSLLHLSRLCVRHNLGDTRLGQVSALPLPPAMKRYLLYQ
Experiment: as above
In short: as §1

For TGENNNVMPPHLSEHV, which “phage ELISA signal ratio” value is on record?
The value was 11.7.

MGQLQDMQNNNWVPIV was tested. Which “phage ELISA signal ratio” value did it give?
Its value is 33.8.

With NTMWFDLWDINNNPLS as the binder, how does the “phage ELISA signal ratio” value read?
The value was 32.3.

For YFYLDSNNNQVIPSSV, which “phage ELISA signal ratio” value is on record?
The value was 21.9.

RSDYARDANGNMVVEF was tested. Which “phage ELISA signal ratio” value did it give?
The value was 21.3.

For DFNNNTGPRLAAETIV, which “phage ELISA signal ratio” value is on record?
The value was 11.5.

Target: T6, SND1 650-910 TUDOR+SNase (domain begin residue: 650, domain end residue: 910), Q7KZF4
T6 chain: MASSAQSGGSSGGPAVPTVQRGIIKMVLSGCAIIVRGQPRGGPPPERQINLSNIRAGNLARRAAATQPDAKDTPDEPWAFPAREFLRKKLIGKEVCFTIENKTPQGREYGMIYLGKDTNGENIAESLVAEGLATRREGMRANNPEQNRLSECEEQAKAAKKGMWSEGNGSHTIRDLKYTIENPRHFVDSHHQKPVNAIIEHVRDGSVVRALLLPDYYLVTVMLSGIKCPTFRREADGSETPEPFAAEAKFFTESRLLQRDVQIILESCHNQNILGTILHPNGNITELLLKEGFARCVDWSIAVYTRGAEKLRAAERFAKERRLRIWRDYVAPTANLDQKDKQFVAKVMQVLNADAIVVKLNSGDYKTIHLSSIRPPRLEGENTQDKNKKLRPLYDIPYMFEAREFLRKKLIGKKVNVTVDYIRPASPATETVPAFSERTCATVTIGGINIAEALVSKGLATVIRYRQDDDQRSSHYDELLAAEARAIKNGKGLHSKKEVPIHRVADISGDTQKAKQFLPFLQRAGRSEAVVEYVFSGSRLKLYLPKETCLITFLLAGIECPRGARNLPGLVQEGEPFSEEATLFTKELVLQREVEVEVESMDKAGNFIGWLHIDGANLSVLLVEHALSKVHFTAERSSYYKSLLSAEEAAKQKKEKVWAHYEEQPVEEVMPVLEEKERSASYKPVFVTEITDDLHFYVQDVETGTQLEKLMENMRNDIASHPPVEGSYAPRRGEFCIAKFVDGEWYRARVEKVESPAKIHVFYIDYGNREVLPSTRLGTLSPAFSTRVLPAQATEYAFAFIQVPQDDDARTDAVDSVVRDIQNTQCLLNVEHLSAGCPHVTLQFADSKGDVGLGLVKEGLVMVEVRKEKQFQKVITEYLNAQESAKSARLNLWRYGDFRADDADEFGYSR
Experiment: as above
In short: as §1

YDWFSAVVEDQWEKVS was tested. Which “phage ELISA signal ratio” value did it give?
The value was 6.56.

PWDMIWDDPSWAPMLE was tested. Which “phage ELISA signal ratio” value did it give?
Its value is 7.49.

How did the “phage ELISA signal ratio” value turn out when EELWDQWHSWVTEPDE was run?
The value was 4.69.

Target: T7, SPAG1 615-745 TPR_1 (domain begin residue: 615, domain end residue: 745), Q07617
T7 chain: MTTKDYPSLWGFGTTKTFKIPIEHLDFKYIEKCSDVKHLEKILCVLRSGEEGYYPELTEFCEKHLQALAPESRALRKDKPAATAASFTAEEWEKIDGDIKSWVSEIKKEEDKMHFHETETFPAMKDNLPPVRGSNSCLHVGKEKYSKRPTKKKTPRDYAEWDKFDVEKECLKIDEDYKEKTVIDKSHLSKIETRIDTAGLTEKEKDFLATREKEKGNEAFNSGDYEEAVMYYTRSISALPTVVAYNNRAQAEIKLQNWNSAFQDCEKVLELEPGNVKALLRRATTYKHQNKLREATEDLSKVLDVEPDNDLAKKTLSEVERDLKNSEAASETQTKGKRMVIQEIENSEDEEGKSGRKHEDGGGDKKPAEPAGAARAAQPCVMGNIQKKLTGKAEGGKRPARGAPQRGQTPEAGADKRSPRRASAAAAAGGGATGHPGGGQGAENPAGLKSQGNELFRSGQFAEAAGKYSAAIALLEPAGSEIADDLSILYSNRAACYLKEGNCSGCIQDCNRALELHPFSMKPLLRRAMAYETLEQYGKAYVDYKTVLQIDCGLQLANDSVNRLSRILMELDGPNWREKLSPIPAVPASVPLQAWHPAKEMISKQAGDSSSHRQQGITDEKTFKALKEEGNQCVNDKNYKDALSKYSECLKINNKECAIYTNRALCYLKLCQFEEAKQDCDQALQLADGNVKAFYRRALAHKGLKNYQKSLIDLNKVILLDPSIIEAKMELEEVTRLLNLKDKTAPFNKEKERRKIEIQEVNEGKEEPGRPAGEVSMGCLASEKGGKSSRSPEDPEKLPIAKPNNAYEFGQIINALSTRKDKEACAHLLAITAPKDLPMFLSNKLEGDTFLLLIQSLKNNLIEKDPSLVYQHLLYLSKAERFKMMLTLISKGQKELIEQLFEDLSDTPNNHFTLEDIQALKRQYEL
Experiment: as above
In short: as §1

How did the “phage ELISA signal ratio” value turn out when MDLLEQQMWQDYFLWH was run?
The value was 3.83.
